Laboratory results from PubChem BioAssay (Tox21).
Inconclusive results are not listed. Active and inactive are the calls of the source. Unless noted, the call rests on the fitted dose curve; in most records, active means well fitted curve in the direction sought with a large enough effect in the repeat runs; inconclusive means weak or mixed curves; inactive means no such curve, though single readings can be large; an effect the other way counts as inactive or inconclusive.

Assays:
[1] = qHTS assay to identify small molecule agonists of the peroxisome proliferator-activated receptor delta (PPARd) signaling pathway - cell viability counter screen (AID 743211); further: nearly all actives have a fitted effect of over 55% in size
Outline: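 Counter screen for cytotoxicity run in parallel with the PPARd reporter screen. Beta-lactamase reporter HEK293H cells exposed to compounds 17 h; ATP-based CellTiter-Glo luminescence quantified viability.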

[2] = target: Peroxisome proliferator-activated receptor delta (Homo sapiens) (UniProt Q03181); experiment: qHTS assay to identify small molecule agonists of the peroxisome proliferator-activated receptor delta (PPARd) signaling pathway (AID 743212; calls by dose curve)
Sequence of Peroxisome proliferator-activated receptor delta (Homo sapiens) (Q03181 whole entry, looked up): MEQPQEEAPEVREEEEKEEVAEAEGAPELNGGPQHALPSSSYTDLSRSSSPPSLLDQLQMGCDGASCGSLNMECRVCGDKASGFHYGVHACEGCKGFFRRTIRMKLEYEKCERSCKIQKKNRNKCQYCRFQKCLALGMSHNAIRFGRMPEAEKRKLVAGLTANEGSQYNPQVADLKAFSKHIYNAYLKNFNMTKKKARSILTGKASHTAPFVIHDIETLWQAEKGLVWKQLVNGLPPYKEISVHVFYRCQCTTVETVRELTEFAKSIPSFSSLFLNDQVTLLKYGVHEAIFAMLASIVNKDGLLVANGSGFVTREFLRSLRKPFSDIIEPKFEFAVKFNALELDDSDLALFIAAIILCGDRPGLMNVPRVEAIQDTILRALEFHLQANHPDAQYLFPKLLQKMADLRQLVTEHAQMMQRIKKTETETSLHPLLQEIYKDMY
Outline: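 Tox21 library screened in GeneBLAzer PPARd UAS-bla HEK293H cells. After compound treatment at 37 C, a FRET-based beta-lactamase substrate was applied for 2 h and fluorescence recorded.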

[3] = qHTS assay to identify small molecule antagonists of the peroxisome proliferator-activated receptor delta (PPARd) signaling pathway - cell viability counter screen (AID 743213); further: nearly all actives have a fitted effect of over 50% in size
Outline: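 Cytotoxicity counter screen: CellTiter-Glo luminescence read 30 min after addition, in the same wells as the reporter assay. There, PPARd UAS-bla HEK293H cells (3000/well) were treated 17 h at 37 C with compound and 300 nM L165041.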

[4] = target: Peroxisome proliferator-activated receptor delta (Homo sapiens) (UniProt Q03181); experiment: qHTS assay to identify small molecule antagonists of the peroxisome proliferator-activated receptor delta (PPARd) signaling pathway (AID 743215; active means well fitted inhibition curve with a large enough effect in the signal ratio in the repeat runs, not every such curve was filed as active; the % refers to the signal ratio;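 further: cells stimulated with agonist L165041 at 300 nM final during compound exposure; series mostly up to about 62 µM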)
Outline: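 Agonist L165041 (300 nM final) added with compound to PPARd-bla HEK293H UAS-bla reporter cells; 17 h incubation at 37 C. Read-out: LiveBLAzer FRET substrate, 2 h at room temperature, fluorescence intensity.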

[5] = target: Bile acid receptor (Homo sapiens) (UniProt Q96RI1); experiment: qHTS assay to identify small molecule antagonists of the farnesoid-X-receptor (FXR) signaling pathway (AID 743217; active means well fitted inhibition curve with a large enough effect in the signal ratio in the repeat runs, not every such curve was filed as active; the % refers to the signal ratio)
Sequence of Bile acid receptor (Homo sapiens) (Q96RI1 whole entry, looked up): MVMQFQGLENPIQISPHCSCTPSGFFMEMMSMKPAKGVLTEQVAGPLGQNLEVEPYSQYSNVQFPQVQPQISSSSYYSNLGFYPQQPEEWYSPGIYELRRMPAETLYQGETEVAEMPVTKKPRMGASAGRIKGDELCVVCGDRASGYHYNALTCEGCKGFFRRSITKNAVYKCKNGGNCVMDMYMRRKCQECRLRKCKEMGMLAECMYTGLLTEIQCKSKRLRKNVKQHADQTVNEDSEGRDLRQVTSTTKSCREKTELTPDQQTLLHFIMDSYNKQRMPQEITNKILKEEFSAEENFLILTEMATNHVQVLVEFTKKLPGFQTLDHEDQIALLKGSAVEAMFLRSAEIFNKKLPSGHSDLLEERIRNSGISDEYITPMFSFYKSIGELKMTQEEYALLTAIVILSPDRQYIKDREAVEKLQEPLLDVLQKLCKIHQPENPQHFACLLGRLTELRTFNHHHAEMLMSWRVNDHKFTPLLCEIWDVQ
Outline: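 Antagonist mode: chenodeoxycholic acid at 50 uM final stimulates a UAS-driven beta-lactamase reporter in HEK 293T FXR-bla cells during 16 h, 37C compound exposure. Read-out is FRET substrate fluorescence after 2 h at room temperature.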

[6] = target: Bile acid receptor (Homo sapiens) (UniProt Q96RI1); experiment: qHTS assay to identify small molecule agonists of the farnesoid-X-receptor (FXR) signaling pathway (AID 743220; active means well fitted activation curve with a large enough effect in the signal ratio in the repeat runs, not every such curve was filed as active; the % refers to the signal ratio)
Outline: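 FXR-UAS-bla HEK 293T cells carrying a UAS-driven beta-lactamase reporter were plated for 5 h at 37C/5% CO2, then exposed to DMSO-dissolved Tox21 10K compounds for 16 h at 37C. A LiveBLAzer B/G FRET substrate was loaded for 2 h at room temperature before fluorescence reading.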

[7] = qHTS assay to identify small molecule antagonists of the farnesoid-X-receptor (FXR) signaling pathway - cell viability counter screen (AID 743221; active means well fitted cell-killing curve with a large enough effect in the repeat runs, not every such curve was filed as active; further: nearly all actives have a fitted effect of over 50% in size)
Outline: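 Multiplexed counter screen: viability of FXR-bla HEK 293T cells under agonist stimulation by chenodeoxycholic acid (50 uM, final) and test compound for 16 h at 37 C, measured by CellTiter-Glo luminescence in the reporter wells.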

[8] = qHTS assay to identify small molecule agonists of the vitamin D receptor (VDR) signaling pathway - cell viability counter screen (AID 743224); further: series mostly up to about 63 µM; nearly all actives have a fitted effect of over 50% in size
Outline: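 Counter screen run in the same wells as the VDR-bla reporter assay: CellTiter-Glo luminescence, 30 min at room temperature, after 16 h compound treatment at 37C of cells pre-plated for 4 h.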

[9] = qHTS assay to identify small molecule antagonists of the vitamin D receptor (VDR) signaling pathway - cell viability counter screen (AID 743225); further: nearly all actives have a fitted effect of over 50% in size
Outline: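 HEK293T VDR-bla; cpd + 1a,25-(OH)2D3 3 nM final, 16 h 37C/5% CO2; B/G FRET substrate 2 h RT; then CellTiter-Glo 30 min RT, luminescence.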

[10] = qHTS assay to identify small molecule agonists of the endoplasmic reticulum stress response signaling pathway (AID 1159516; active means well fitted activation curve with a large enough effect in the signal ratio in the repeat runs, not every such curve was filed as active; the % refers to the signal ratio)
Outline: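 Ratiometric FRET readout (405 nm excitation; 460 and 530 nm emission) of a beta-lactamase gene driven by the ER stress response element, after 2 hr substrate loading. HeLa ESRE-bla cells were seeded overnight and treated with compounds for only 5 hr at 37 C.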

[11] = qHTS assay to identify small molecule agonists of the endoplasmic reticulum stress response signaling pathway - cell viability counter screen (AID 1159517; calls by dose curve)
Outline: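 In parallel with the ESRE reporter read, cytotoxicity was scored by CellTiter-Glo luminescence (30 min, room temperature) on HeLa ESRE-bla cells dosed for 5 hr.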

[12] = qHTS assay to identify small molecule antagonists of the retinoid-related orphan receptor gamma (ROR-gamma) signaling pathway - cell viability counter screen (AID 1159520); further: nearly all actives have a fitted effect of over 50% in size
Outline: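 Tet-on ROR gamma CHO cells were given compounds for 2 hr, then doxycycline hyclate at 1 uM final, and incubated 16 hr at 37 C. Viability was measured as ATP content by CellTiter-Glo luminescence.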

[13] = target: Nuclear receptor ROR-gamma (Homo sapiens) (UniProt P51449); experiment: qHTS assay to identify small molecule antagonists of the retinoid-related orphan receptor gamma (ROR-gamma) signaling pathway (AID 1159521)
Outline: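 Cells were plated, rested 4 h at 37 C, exposed to compounds for 2 h, then given 1 uM final doxycycline hyclate to induce RORγ expression. After 16 h, ONE-Glo luminescence from the ROR response element reporter was measured.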

[14] = qHTS assay to identify small molecule agonists of the AP-1 signaling pathway (AID 1159526; calls by dose curve)
[15] = target: Retinoic acid receptor RXR-alpha (Homo sapiens) (UniProt P19793); experiment: qHTS assay to identify small molecule agonists of the RXR signaling pathway (AID 1159527; calls by dose curve; further: nearly all actives have a fitted effect of over 35% in size)
Sequence of Retinoic acid receptor RXR-alpha (Homo sapiens) (P19793 whole entry, looked up): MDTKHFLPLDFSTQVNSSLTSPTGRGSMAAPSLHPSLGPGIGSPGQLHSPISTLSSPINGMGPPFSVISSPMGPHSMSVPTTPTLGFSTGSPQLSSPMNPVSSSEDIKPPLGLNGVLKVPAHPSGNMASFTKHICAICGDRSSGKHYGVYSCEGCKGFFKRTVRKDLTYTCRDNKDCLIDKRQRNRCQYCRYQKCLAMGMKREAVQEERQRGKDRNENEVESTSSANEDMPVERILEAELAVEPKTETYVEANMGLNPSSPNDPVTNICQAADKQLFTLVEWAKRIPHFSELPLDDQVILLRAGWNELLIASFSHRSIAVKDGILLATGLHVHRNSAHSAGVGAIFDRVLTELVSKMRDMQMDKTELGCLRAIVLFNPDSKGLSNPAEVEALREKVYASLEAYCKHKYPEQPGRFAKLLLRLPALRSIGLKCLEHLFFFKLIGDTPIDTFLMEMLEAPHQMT
Outline: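 Cells plated at 2,000/well, rested 5 hr at 37 C, pin-dosed with DMSO compound solutions, incubated 16 hr, then loaded with B/G FRET substrate for 2 hr at RT before dual-emission fluorescence reading.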

[16] = target: Vitamin D3 receptor (Homo sapiens) (UniProt P11473); experiment: qHTS assay to identify small molecule agonists of the vitamin D receptor (VDR) signaling pathway (AID 743222; calls by dose curve)
Sequence of Vitamin D3 receptor (Homo sapiens) (P11473 whole entry, looked up): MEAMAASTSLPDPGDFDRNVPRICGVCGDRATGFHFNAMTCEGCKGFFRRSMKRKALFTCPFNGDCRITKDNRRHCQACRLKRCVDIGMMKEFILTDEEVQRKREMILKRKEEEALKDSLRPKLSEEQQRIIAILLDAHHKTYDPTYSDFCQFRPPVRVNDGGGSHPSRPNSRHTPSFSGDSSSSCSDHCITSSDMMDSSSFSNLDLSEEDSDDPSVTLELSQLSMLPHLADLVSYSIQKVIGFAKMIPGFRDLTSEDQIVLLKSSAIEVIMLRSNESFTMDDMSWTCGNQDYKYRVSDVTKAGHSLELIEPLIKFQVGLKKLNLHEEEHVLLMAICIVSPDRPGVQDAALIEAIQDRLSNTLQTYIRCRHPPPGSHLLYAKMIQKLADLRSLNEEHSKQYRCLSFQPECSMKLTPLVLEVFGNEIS
Outline: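 Agonist mode, beta-lactamase reporter: fluorescence from LiveBLAzer B/G FRET substrate (2 h, room temperature) read after 16 h compound treatment at 37 C of VDR-bla cells, which were pre-incubated 4 h after seeding.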

[17] = target: Vitamin D3 receptor (Homo sapiens) (UniProt P11473); experiment: qHTS assay to identify small molecule antagonists of the vitamin D receptor (VDR) signaling pathway (AID 743223; active means well fitted inhibition curve with a large enough effect in the signal ratio in the repeat runs, not every such curve was filed as active; the % refers to the signal ratio)
Outline: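 Cells carrying a VDR-driven beta-lactamase reporter (VDR-bla) were co-treated with compound and 3 nM final 1alpha,25-dihydroxyvitamin D3 for 16 h at 37C; reporter activity was measured as FRET substrate fluorescence after 2 h at room temperature.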

[18] = qHTS assay to identify small molecule agonists of the AP-1 signaling pathway - cell viability counter screen (AID 1159525; calls by dose curve; further: nearly all actives have a fitted effect of over 55% in size)
Outline: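 Same-well cytotoxicity counter screen of the Tox21 10K library in ME-180 cells. The readout is ATP-dependent luminescence after 5 h compound treatment. Data are normalised to DMSO and tetra n-octyl ammonium bromide controls.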

[19] = qHTS assay to identify small molecule agonists of the farnesoid-X-receptor (FXR) signaling pathway - cell viability counter screen (AID 743218); further: nearly all actives have a fitted effect of over 45% in size
Outline: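 Viability counter screen in the same wells: CellTiter-Glo luminescence, 30 min room-temperature incubation, measured after the beta-lactamase read. Cells were GeneBLAzer FXR-UAS-bla HEK 293T, compound-treated 16 h at 37C.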

Measured: Potency

COC(=O)N/N=C/c1c[n+]([O-])c2ccccc2[n+]1[O-]
inactive: [1] | [2] | [3] | [4] | [5] | [6] | [7] | [8] | [9] | [10] | [11] | [12] | [13] | [14] | [15]

NS(=O)(=O)c1cc2c(cc1C(F)(F)F)NCNS2(=O)=O
inactive: [1] | [2] | [3] | [4] | [5] | [7] | [16] | [17] | [10] | [11] | [12] | [13] | [18] | [14] | [15]

CCc1ncc(C)[nH]1
inactive: [1] | [2] | [3] | [4] | [19] | [6] | [7] | [17] | [9] | [10] | [11] | [12] | [13] | [14] | [15]

CCO/C=C1\N=C(c2ccccc2)OC1=O
inactive: [1] | [2] | [3] | [4] | [19] | [7] | [9] | [11] | [12] | [13] | [18] | [14] | [15]

Cc1ccc2cccnc2c1
inactive: [1] | [3] | [5] | [19] | [6] | [7] | [16] | [8] | [10] | [11] | [12] | [13] | [18] | [14] | [15]

CC(=O)c1ccc(O)c(C(N)=O)c1
inactive: [1] | [2] | [3] | [4] | [5] | [19] | [6] | [7] | [16] | [9] | [10] | [11] | [13] | [18] | [14] | [15]

Cc1nc2ccc(Cl)cc2[nH]1
inactive: [1] | [3] | [5] | [19] | [6] | [7] | [16] | [17] | [8] | [10] | [11] | [12] | [13] | [18] | [14] | [15]

CCCCN1C(=O)c2ccccc2C1=O
inactive: [5] | [19] | [7] | [16] | [9] | [10] | [12] | [13] | [18] | [14] | [15]

COc1cc(C(=O)NC2CCCNC2)cc(OC)c1OC (configuration not stated)
inactive: [1] | [5] | [19] | [6] | [7] | [16] | [17] | [8] | [9] | [10] | [11] | [12] | [13] | [18] | [14] | [15]

C=CCN(CC=C)CC=C
inactive: [1] | [2] | [3] | [19] | [7] | [16] | [8] | [9] | [11] | [12] | [13] | [18] | [14] | [15]

COC(=O)c1cc(Cl)c(NC(C)=O)cc1OC
inactive: [1] | [2] | [3] | [4] | [5] | [19] | [6] | [7] | [17] | [8] | [9] | [10] | [11] | [12] | [13] | [14] | [15]

CCCCOCCCC
inactive: [1] | [3] | [19] | [7] | [16] | [17] | [8] | [9] | [10] | [11] | [12] | [13] | [18] | [14]

NNC(=O)OCc1ccccc1
inactive: [1] | [2] | [3] | [4] | [19] | [7] | [16] | [17] | [8] | [9] | [10] | [11] | [13] | [18] | [14] | [15]

CCCC(=O)C(CC)Sc1ccoc1C (configuration not stated)
inactive: [1] | [3] | [19] | [7] | [16] | [8] | [9] | [10] | [11] | [13] | [14] | [15]

CCCCC(CC)CCC(CC(C)C)OS(=O)(=O)O (configuration not stated)
inactive: [1] | [3] | [5] | [19] | [6] | [7] | [16] | [17] | [8] | [9] | [10] | [11] | [13] | [18] | [14] | [15]

Nc1cc(S(=O)(=O)O)ccc1O
inactive: [1] | [2] | [3] | [4] | [19] | [7] | [16] | [17] | [8] | [9] | [10] | [11] | [12] | [13] | [18] | [14] | [15]

C=CC(=O)OCCOCCOCC
inactive: [1] | [3] | [19] | [7] | [8] | [10] | [12] | [13] | [14] | [15]

CNC(=O)c1c(I)c(NC(C)=O)c(I)c(C(=O)O)c1I
inactive: [1] | [2] | [3] | [4] | [19] | [7] | [8] | [9] | [10] | [11] | [12] | [13] | [18] | [14] | [15]

C/C=C/C(=O)CCCC
inactive: [1] | [4] | [5] | [6] | [7] | [17] | [9] | [10] | [11] | [13] | [18] | [14] | [15]

O=C(OOC(=O)c1ccccc1)c1ccccc1
inactive: [1] | [2] | [3] | [4] | [19] | [7] | [9] | [11] | [12] | [13] | [18] | [14] | [15]

Cc1ccccc1C#N
inactive: [1] | [2] | [3] | [4] | [5] | [19] | [6] | [7] | [17] | [8] | [9] | [10] | [11] | [12] | [13] | [18] | [14] | [15]
